# Screening data (PubChem)
# An excerpt weighted towards active compounds, which were near 4.2% of everything screened.
# Wnt bcat act: activates Wnt/beta-catenin signaling in a reporter cell assay; activator, plate reader; activation, % at 9.35 µM; actives 1.2% (n = 300,000); AID 743398; in the data active means activation above about 30%, passing the limit was not always enough
# DAX1 StAR inh: inhibitors of DAX1 repression of SF-1 activated StAR promoter; HEK293T StAR-luciferase reporter, SF-1/DAX-1 repression relief; inhibition, % at 6.8 µM; actives 1.1% (n = 370,000); AID 652010;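 active means inhibition above the mean over all tested compounds plus 3 SD, cut at about 3.6% in these data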;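 further: higher inhibition means more luminescence from relief of DAX-1 repression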
# hcDAF12 agonist: activators of H. contortus DAF-12 nuclear receptor. actives 1.4% (n = 370,000). activation, % at 6.8 µM. HEK293 hcDAF-12 lit1-tk-luc reporter, luminescence; 0% DMSO, 100% Δ7-dafachronic acid. AID 652067;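 active means activation above the mean of all tested compounds plus 3 SD, cut at about 5.5% in these data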
# esBAF inh: blocks esBAF chromatin remodeling in mouse ES cells | Bmi1-luciferase knock-in reporter, 24 h; 100% = twice the neutral-well signal | reporter increase, % at 12.5 µM | actives 2% (n = 350,000); in the data active means activation above about 40%;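 further: a rise in the Bmi1 reporter signal indicates esBAF inhibition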
# ssDAF-12 act: activates DAF-12 receptor from parasite S. stercoralis | actives 1% (n = 370,000) | HEK293 ssDAF-12/GRIP1 lit1-tk-luc reporter, luminescence; % of 3 µM dafachronic acid response | activation, % at 6.8 µM;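 active means activation above the mean over all tested compounds plus 3 SD, cut at about 0.9% in these data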
# hgDAF12 agonist: activates the H. glycines DAF-12 receptor ligand-binding domain. activation, % at 6.8 µM. actives 1.8% (n = 370,000). HEK293 GAL4-hgDAF12 UAS-luciferase reporter, agonist luminescence; normalized to butyrate control;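 active means activation above a cutoff set at the mean of all screened compounds plus 3 SD, cut at about 10% in these data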
# LXRb hcDAF ctr: LXR-beta agonism as hcDAF-12 counter-screen. 3,400 tested, under 10 active. shares compounds with hcDAF12 agonist. HEK293 Gal4-LXR tk-luc reporter, luminescence, 24 h; normalized: DMSO 0%, positive control 100%. activation, % at 6.8 µM;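 active means mean percent activation of the reporter above a cutoff set as the average over tested compounds plus their standard deviation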
# Target sequence (P55055 whole entry, looked up, the tested form may be a part): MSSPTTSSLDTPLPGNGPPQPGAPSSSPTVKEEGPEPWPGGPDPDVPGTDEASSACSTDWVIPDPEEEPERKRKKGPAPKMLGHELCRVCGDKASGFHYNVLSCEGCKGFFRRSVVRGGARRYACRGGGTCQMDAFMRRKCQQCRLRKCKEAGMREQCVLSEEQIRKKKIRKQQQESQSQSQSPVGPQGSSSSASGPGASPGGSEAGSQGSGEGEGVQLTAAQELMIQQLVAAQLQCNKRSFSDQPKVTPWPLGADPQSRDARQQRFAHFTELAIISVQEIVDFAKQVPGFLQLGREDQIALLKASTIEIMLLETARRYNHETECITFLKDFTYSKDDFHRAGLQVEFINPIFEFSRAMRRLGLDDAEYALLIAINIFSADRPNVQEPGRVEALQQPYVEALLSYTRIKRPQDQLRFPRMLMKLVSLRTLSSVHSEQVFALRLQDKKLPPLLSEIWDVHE
# hcDAF12 ag: hcDAF-12 agonism, confirmation assay | activation, % at 6.8 µM | actives 61% (n = 3,400) | AID 743032 | HEK293 hcDAF-12 lit1-tk-luc reporter, luminescence; % of Δ7-dafachronic acid response | shares compounds with hcDAF12 agonist;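 active means mean activation across triplicate tests above the threshold derived from the earlier primary screen, cut at about 5.5% in these data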
# Numbers stand for hits; - = inactive; ? = inconclusive; . = not tested or not shown.
SMILES,Wnt bcat act,DAX1 StAR inh,hcDAF12 agonist,esBAF inh,ssDAF-12 act,hgDAF12 agonist,LXRb hcDAF ctr,hcDAF12 ag
COc1ccc(Cc2c(-c3cccc(Cl)c3)nc3cc(C)c(Br)c(C)n23)c(C)c1,-,-,6.9,.,2.0,-,-,-
Cc1ccc(-n2nc3ccc(N)cc3n2)cc1,.,3.7,13,.,0.9,-,-,6.7
CCc1ccc2c(c1)C(=O)c1ccccc1C2=O,74,-,8.0,.,2.5,11,-,9.8
COC(=O)C[C@H]1C[C@H]2c3cc(NS(=O)(=O)c4cccc(OC)c4)ccc3O[C@H]2[C@H](CO)O1,.,.,.,-,.,.,.,.
CCCC(=O)Nc1ccc2c(c1)C(=O)N(C)[C@@H]1CC[C@@H](CC(=O)Nc3ccccc3)O[C@@H]1CO2,.,.,.,-,.,.,.,.
O=C(O)Cc1sc(Nc2ccccc2)nc1-c1cccs1,35,-,6.9,.,-,-,-,-
Cc1ccc(NC(=O)CSc2cn[nH]n2)cc1,-,-,7.0,-,-,-,-,-
CCCNC(=O)Nc1ccc2c(c1)C(=O)N(C)[C@@H]1CC[C@@H](CC(=O)NC3CCC3)O[C@H]1CO2,.,.,.,-,.,.,.,.
c1ccc(N=Nc2ccc3cccccc2-3)cc1,-,-,9.1,.,1.8,-,-,10.2
Cc1cccc(NNC(=S)Nc2ccccc2)c1,-,-,11,-,-,-,-,-
CC(=O)c1c(C)nc(-c2ccc(Cl)cc2)nc1N,.,-,14.8,.,1.6,-,-,7.3
O=C(CNc1ccc2ccccc2c1)N/N=C/c1cc2ccccc2nc1Cl,-,-,13,.,-,-,-,-
COc1ccc2nc(NCc3ccccc3)[nH]c2c1,-,-,-,-,-,-,.,.
COCC#Cc1cnc2c(c1)C(=O)N([C@H](C)CO)C[C@@H](C)[C@@H](CN(C)C(=O)c1cnccn1)O2,.,.,.,-,.,.,.,.
COc1ccc2nc(-c3ccc(F)cc3)sc2c1,-,-,9.3,-,1.0,11,-,6.7
C[C@H]1CN([C@@H](C)CO)C(=O)c2cccc(NS(=O)(=O)c3ccc(Cl)cc3)c2O[C@@H]1CN(C)C(=O)Nc1ccccc1,.,.,.,-,.,.,.,.
Cc1ccc([N+](=O)[O-])cc1N/C=C/C(=O)c1ccco1,-,-,8.1,55,-,-,-,6.1
COc1cc(C(=O)N2CCC(N3CCN(C)CC3)CC2)ccc1Nc1ncc2c(n1)N(C)c1ccccc1C(=O)N2C,-,3.7,6.8,.,-,-,-,6.4
Brc1ccc(-c2nc3ccccc3s2)s1,.,-,10.0,-,1.2,12.8,-,11.4
c1ccc2sc(NCC3CCCO3)nc2c1 (stereo unspecified),-,4.2,8.2,.,-,-,-,-
O=C(Nc1ccc2c(c1)OCO2)Nc1ccc(Cl)cc1Cl,.,-,-,-,-,-,.,.
CC(=O)c1c(C)nc(-c2ccc(Cl)cc2)nc1N=CN(C)C,.,-,8.6,.,1.0,-,-,8.6
C=CCN1C=CC(=CC=C(C#N)C#N)C=C1,-,-,8.5,.,-,-,-,-
C/C(=N\Nc1nc(C(C)(C)C)cs1)c1ccccc1,-,-,7.0,-,2.2,13,-,8.6
C[C@H]1CN([C@@H](C)CO)S(=O)(=O)c2ccc(-c3cccnc3)cc2O[C@@H]1CN(C)Cc1ccncc1,.,.,.,-,.,.,.,.
SMILES,Wnt bcat act,DAX1 StAR inh,hcDAF12 agonist,esBAF inh,ssDAF-12 act,hgDAF12 agonist,LXRb hcDAF ctr,hcDAF12 ag
COc1ccccc1C(=O)Nc1ccc(N2CCCCC2)cc1,.,-,13,.,2.7,11,-,14
CCOc1ccccc1NC(=O)CSc1nc2ccccc2nc1N1CCCC1,-,-,8.0,-,1.5,-,-,-
COc1ccc(S(=O)(=O)N(C)C[C@@H]2OCCCC[C@H](C)Oc3ccc(NC(=O)CCCN(C)C)cc3C(=O)N([C@H](C)CO)C[C@@H]2C)cc1,.,.,.,-,.,.,.,.
O=C(Nc1ccccc1Cl)c1cc2ccccc2o/c1=N\O,-,-,11,-,2.1,13,-,13
CC(=O)Nc1ccc(NC(=O)c2ccccc2Br)cc1,-,-,-,-,-,-,.,.
CCCc1ccc2oc(C(=O)NCCc3nc(C(=O)OCC)cs3)c(C)c2c1,-,-,-,.,-,-,.,.
O=C(c1ccccc1)c1ccc2c(c1)OCCOCCOCCO2,-,-,-,.,-,-,.,.
CC(=O)c1ccc(NC(=S)N2CCCC(CO)C2)cc1 (stereo unspecified),-,-,-,.,-,-,.,.
CC(C)c1cn(CC[C@H]2CC[C@@H](NC(=O)C3CCCCC3)[C@@H](CO)O2)nn1,.,.,.,-,.,.,.,.
Nc1ccc(N=Nc2ccccc2)c2ccccc12,-,-,8.2,-,-,-,-,-
COc1cccc(NC(=O)c2cc3ccccc3o/c2=N\O)c1,-,-,7.5,-,1.1,12,-,11
CNC(=O)CSc1ncnc2c1cnn2-c1ccccc1,-,-,7.4,.,-,-,-,-
CN(C)c1ccc(/C=N/Nc2nncc3ccccc23)cc1,-,-,8.0,-,1.4,14.4,-,11.3
C[C@@H]1CN([C@H](C)CO)C(=O)c2cc(NS(=O)(=O)c3ccc(F)cc3)ccc2O[C@H]1CN(C)C(=O)Nc1ccc(C(F)(F)F)cc1,.,.,.,-,.,.,.,.
CN(c1ccccc1)S(=O)(=O)c1ccc(C(=O)Nc2nnc(C3CC3)o2)cc1,-,-,7.2,.,-,-,-,-
Cc1cccc(N2O[C@H]3C=C[C@@H]2C3)n1,-,-,9.4,.,-,-,-,5.6
O=C(CCCN1C(=O)/C(=C/c2ccccc2)SC1=S)NCCCn1ccnc1,-,-,-,-,-,-,.,.
Cc1c(OC(C)C(=O)N[C@H](C(=O)O)c2ccccc2)ccc2c3c(c(=O)oc12)CCCC3 (stereo partly specified),-,-,-,-,-,-,.,.
CC1CC(C)CN(C(=O)CSCC(=O)Nc2nc(-c3cccs3)cs2)C1 (stereo unspecified),?,-,8.2,-,-,-,-,-
Cc1ccc(CC(=O)Nc2ccc(Cl)cn2)cc1,-,-,-,?,-,-,.,.
CCS/C(N)=N/N=C/c1cc(C)ccc1O,.,-,7.9,.,-,-,-,6.2
COc1ccc(CN(C)C[C@H]2OCCCC[C@@H](C)Oc3ccc(NC(=O)c4ccncc4)cc3C(=O)N([C@@H](C)CO)C[C@@H]2C)cc1,.,.,.,-,.,.,.,.
COc1cc2ccccc2cc1C(=O)Nc1nccs1,?,-,10.0,76,1.4,11,-,11
COC(=O)[C@]12C=CCN1[C@H](c1ccccc1)c1c(c3ccccc3n1S(=O)(=O)c1ccc(C)cc1)C2,.,-,-,.,-,-,.,.
CN(C)C(=O)C[C@@H]1CC[C@@H](NC(=O)C2CC2)[C@@H](CO)O1,.,.,.,-,.,.,.,.
C[C@H](NC(=O)[C@H](Cc1ccccc1)NC(=O)c1cc2cc(Cl)ccc2n1C)C(=O)O,-,-,6.8,-,-,-,-,-
C/C(=C\C(=S)Nc1ccccc1)Nc1ccccc1,-,-,9.6,.,-,-,-,6.1
O=C(N[C@@H]1CC[C@H](CCNS(=O)(=O)c2ccc(F)cc2)O[C@H]1CO)c1ccccn1,.,.,.,-,.,.,.,.
